Laboratory results reported in PubChem BioAssay (NCATS).
Where “and” joins values, the source holds several entries; their conditions need not be identical. Equal entries are not always repeated. Records with an inconclusive call do not appear. Some structures have more than one record in an assay (separate samples or runs), and their calls can disagree. Calls of active or inactive are those of the source. Unless noted, the call rests on the fitted dose curve; in most records, active means well fitted curve in either direction with a large enough effect (not every such curve was filed as active); inconclusive means small, poorly fitted or top-dose-only effect, or another doubt; inactive means flat fitted curve, though single readings scatter.

What was measured:
[1] = target: Cytochrome P450 1A2 (Homo sapiens) (UniProt P05177); experiment: p450-cyp1a2 (AID 410; calls by dose curve; further: potency means the concentration at half of the fitted maximal effect;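 on activity change, negative = inhibition: -100% = full effect of reference inhibitor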); conditions: recombinant CYP1A2, luciferin-ME demethylation, luminescence; series mostly up to 57 µM
In short: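 Luminescent demethylation readout: Luciferin-ME (100uM, equal to Km) turned over by 20nM CYP1A2 for 60 min at room temperature after NADPH regeneration addition, following 10 min compound preincubation. Normalization used 57 uM furafylline as full inhibition.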

[2] = NFAT Signaling Pathway (AID 444); conditions: Jurkat NFAT-bla M1, carbachol, beta-lactamase ratio, 5 h; at 38 µM (top of the series) unless noted;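 further: carbachol stimulus at about its EC50 of 1 µM final; on the % scale 0 is the no-effect control and ±100 the full control effect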
In short: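 Jurkat cells carrying an NFAT-driven β-lactamase reporter and co-transfected muscarinic M1 receptor were treated with compound plus carbachol (1 uM final, an EC50 level) for 5 h at 37 °C. CCF4 loading followed for 1 h at RT; 460/530 nm ratio gave %activity.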

[3] = AP1 Signaling Pathway (AID 357); conditions: ME-180 (cervical carcinoma) AP-1-bla reporter, EGF-induced, beta-lactamase ratio, 5 h; at 38 µM (top of the series) unless noted;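 further: ME-180 reporter cells stimulated with EGF at its EC50 level; on the % scale 0 is the no-effect control and ±100 the full control effect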
In short: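 First, ME-180 AP-1-bla cells were cultured overnight at 37 °C in low-serum Opti-MEM. Next, titrated compounds with EC50 EGF were incubated 5 hours. Finally, CCF4 was added for 2.5 hours and the 460/530 nm ratio recorded.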

Chain of Cytochrome P450 1A2 (Homo sapiens) (P05177 whole entry, looked up): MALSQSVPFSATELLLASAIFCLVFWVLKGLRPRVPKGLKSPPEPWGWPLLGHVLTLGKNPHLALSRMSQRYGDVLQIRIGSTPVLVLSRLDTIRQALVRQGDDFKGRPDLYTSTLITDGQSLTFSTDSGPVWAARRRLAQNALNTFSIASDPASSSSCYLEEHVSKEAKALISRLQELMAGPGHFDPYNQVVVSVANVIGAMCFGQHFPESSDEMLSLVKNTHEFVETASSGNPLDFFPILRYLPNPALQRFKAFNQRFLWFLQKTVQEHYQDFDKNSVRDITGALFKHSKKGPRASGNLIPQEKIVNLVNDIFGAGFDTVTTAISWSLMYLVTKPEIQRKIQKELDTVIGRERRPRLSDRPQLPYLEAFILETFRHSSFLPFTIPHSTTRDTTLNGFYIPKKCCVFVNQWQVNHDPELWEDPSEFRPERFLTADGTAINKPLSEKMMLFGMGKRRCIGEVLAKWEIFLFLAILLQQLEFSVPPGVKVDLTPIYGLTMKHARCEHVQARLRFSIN

Structure (SMILES) | Potency [1] | activity change, negative = inhibition [2] | activity change, negative = inhibition [3]
O=C(O)c1ccccc1Nc1cccc(OCc2ccc3ccccc3n2)c1 | 12.6 µM (active) and 1 µM (active) |  | 
Oc1cc(O)c2c(c1)O[C@H](c1ccc(O)c(O)c1)[C@@H](O)C2 | inactive |  | 
COc1cc(/C=C(\C#N)C(=O)c2ccc(O)c(O)c2)cc(I)c1O | 15.8 µM (active) | 8.66% (inactive) | 
N[C@@H](CS(=O)O)C(=O)O | inactive |  | 
NC1(C(=O)O)CCCCC1 |  | 3% (inactive) | -0.957% (inactive)
C=C1C(=O)O[C@@H]2[C@H]3O[C@]3(C)CCC=C(C)CC[C@@H]12 | 10 µM (active) |  | 
CC[C@H](NC(=O)c1c(C)c(-c2ccccc2)nc2ccccc12)c1ccccc1 | inactive and 7.94 µM (active) | 2.54% (inactive) | 
CCc1ccc2c(-c3cccc(Cl)c3)nc(=O)n(CC)c2n1 | 0.126 µM (active) |  | 
N#C/C(=C\c1ccc(O)c(O)c1)C(=O)NCCc1ccccc1 | 10 µM (active) |  | 
O=C(N[C@@H](Cc1ccccc1)C(=O)CCl)OCc1ccccc1 | 3.16 µM (active) | -11.8% (active) | 
CCCn1c(=O)c2[nH]c(-c3ccc(S(=O)(=O)O)cc3)nc2n(CCC)c1=O |  | 13.8% (inactive) | 7.54% (inactive)
CC1CNCCN1S(=O)(=O)c1cccc2cnccc12 (centres undefined) |  | 4.83% [at 17.2 µM] (inactive) | 2.59% [at 17.2 µM] (inactive)
CC(C)NC[C@H](O)COc1cccc2ccccc12 | 0.2 µM (active) |  | 
CCCCCCCC/C=C\CCCCCCCC(=O)NCCc1ccc(O)c(O)c1 | 20 µM (active) |  | 
CCCC(=O)NCCc1c2n(c3ccc(OC)cc13)CCCc1ccccc1-2 |  | -6.48% (inactive) | 
Cc1cc2c(cc1Cl)N(C(=O)Nc1ccnc3ccccc13)CC2 |  | 4.5% (inactive) | -29.6% (inactive)
C/C(=C\c1ccc(C(=O)O)cc1)c1ccc2c(c1)C(C)(C)CCC2(C)C | inactive |  | 
CCCCOC(=O)NS(=O)(=O)c1sc(CC(C)C)cc1-c1ccc(Cn2c(CC)nc3c(C)cc(C)nc32)cc1 | 31.6 µM (active) |  | 

Structure (SMILES) | Potency [1] | activity change, negative = inhibition [2] | activity change, negative = inhibition [3]
O=C(O)C1CCNCC1 |  | 11.3% (inactive) | -3.06% (inactive)
Fc1ccc(CN(C2=NCCN2)c2c(Cl)cccc2Cl)cc1 | inactive | -21.2% (inactive) | 
COc1ccccc1N1CCN(CCN(C(=O)c2ccc(F)cc2)c2ccccn2)CC1 |  | -0.748% (inactive) | 1.26% (inactive)
NC1(C(=O)O)CC1 |  | -11.2% (inactive) | 11.9% (inactive)
CNCCNS(=O)(=O)c1cccc2cnccc12 | inactive | -11.3% (inactive) | 
O=c1oc(Cl)c(Cl)c2ccccc12 | 1 µM (active) | -53.3% (active) | 
CN(C)CCC(c1ccc(Br)cc1)c1ccccn1 (centres undefined) |  | -90.1% [at 17.2 µM] (active) | 14% [at 17.2 µM] (inactive)
O=C1Nc2ccc(I)cc2/C1=C/c1cc(Br)c(O)c(Br)c1 | 2.51 µM (active) and 794 nM (active) | -120% (active) | 
NCCCCN=C(N)N |  | -4.07% (inactive) | -8.22% (inactive)
CN(C)CCCc1cc(C(=O)Nc2ccc(-c3ccncc3)cc2)ccc1O | 39.8 µM (active) |  | 
CC(C)(C)c1cc(/C=C(\C#N)C(N)=S)cc(C(C)(C)C)c1O | 12.6 µM (active) | -95.5% (active) | 
COc1ccccc1N1CCN(CCCNc2c(C)c(=O)n(C)c(=O)n2C)CC1 |  | -22.9% (inactive) | 8.51% (inactive)
COc1cc2c(CCNC(C)=O)c[nH]c2cc1O | 31.6 µM (active) | 3.14% (inactive) | 
CCCc1c(-c2ccc(O)cc2)nn(-c2ccc(O)cc2)c1-c1ccc(O)cc1 | 15.8 µM (active) and 20 µM (active) |  | 
c1ccc(CN2CCC3(CCCc4ccccc43)CC2)cc1 |  | -19.1% (inactive) | 11.9% (inactive)
COc1cc(CNC(=O)CCCCCCC(C)C)ccc1O |  | 7.5% (inactive) | -1.77% (inactive)
C[N+](C)(C)CC=O |  | -6.7% (inactive) | 3.33% (inactive)
O=C(O)C1=CCCN(CCON=C(c2ccccc2)c2ccccc2)C1 |  | -1.26% (inactive) | 5.02% (inactive)
